The list is not random: actives were taken first. Their share in the collection is about 4.7%.
RecA splice inh = Mtb RecA intein splicing inhibition | inhibition, % (no concentration beside the values) | 0.75% of 290,000 active | cell-free RecA intein splicing, fluorescence | AID 2221 | P9WHJ3; in the data active means inhibition above about 30%;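 further: 0% = vehicle wells and 100% = reference inhibitor control wells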
VHR inh abs = blocks human VHR1 dual specificity phosphatase; P51452; recombinant VHR phosphatase, pNPP absorbance; inhibition, % at 13.3 µM; 0.52% of 290,000 active; AID 1654; in the data active means inhibition above about 50%
Target sequence (P51452 whole entry, looked up): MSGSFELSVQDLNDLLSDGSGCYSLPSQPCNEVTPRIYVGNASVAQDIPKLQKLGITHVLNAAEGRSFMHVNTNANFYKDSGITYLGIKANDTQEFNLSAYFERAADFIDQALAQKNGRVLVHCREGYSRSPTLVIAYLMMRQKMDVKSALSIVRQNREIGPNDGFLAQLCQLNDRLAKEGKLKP
GDH-TPI counter = counter-screen for M. tuberculosis FBA inhibitors: GDH-TPI coupled enzymes | GDH-TPI coupled enzyme counterscreen, NADH absorbance | inhibition, % at 4.8 µM | 1.2% of 360,000 active;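 further: 0% = DMSO wells and 100% = wells lacking the enzyme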
3CLpro inhibitor = SARS-CoV 3CLpro protease inhibition. recombinant SARS-CoV 3CLpro, quenched FRET peptide cleavage. 0.14% of 290,000 active. P0C6X7. inhibition, % at 6 µM. AID 1706; in the data active means inhibition above about 12%
CCHFV vOTU inh = blocks the CCHF virus ovarian tumor domain protease. inhibition, % at 11.5 µM. 0.55% of 370,000 active. CCHFV vOTU protease, Pep-AMC fluorescence; further: 0% = vehicle wells with enzyme and 100% = no enzyme wells
FBA Mtb inh = inhibitors of M. tuberculosis fructose-bisphosphate aldolase | P9WQA3 | purified M. tuberculosis FBA, fluorescence read-out | inhibition, % at 1 µM | 2.3% of 360,000 active; in the data active means inhibition above about 27%;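 further: 0% = vehicle and 100% = reference inhibitor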
Target sequence (P9WQA3 whole entry, looked up): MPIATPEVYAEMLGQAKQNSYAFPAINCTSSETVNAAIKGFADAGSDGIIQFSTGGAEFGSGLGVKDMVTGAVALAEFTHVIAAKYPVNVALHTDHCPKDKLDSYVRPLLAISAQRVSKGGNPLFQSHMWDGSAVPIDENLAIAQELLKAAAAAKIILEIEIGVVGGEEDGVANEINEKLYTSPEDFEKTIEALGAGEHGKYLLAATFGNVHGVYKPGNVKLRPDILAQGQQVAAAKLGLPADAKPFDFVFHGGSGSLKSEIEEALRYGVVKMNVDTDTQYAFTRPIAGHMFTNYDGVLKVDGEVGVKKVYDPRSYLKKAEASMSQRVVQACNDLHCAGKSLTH
* = called active by the depositor; i = inactive; x = no result shown; + = active, no number. Unless noted, no stated cut-off is given here; in the data, active means inhibition above about 30%; inactive means the rest.

SMILES	RecA splice inh	VHR inh abs	GDH-TPI counter	3CLpro inhibitor	CCHFV vOTU inh	FBA Mtb inh
O=C(COc1ccc2c3c(c(=O)oc2c1)CCC3)c1ccc2c(c1)OCO2	-1	8	7	2	-6	4
c1ccc2nc(N3CCCC3)c(N3CCCCC3)nc2c1	x	x	0	x	-2	1
O=C(Nc1ccccc1F)c1csc([C@@H]2C[C@H](O)[C@@H](CO)O2)n1	x	x	10	x	-5	0
Cc1cccc2cc(C#N)c(NCc3ccccc3)nc12	-10	3	-1	1	9	30*
Cc1cccc(-n2c(C)nc3ccccc3c2=O)c1C	1	6	-1	1	1	3
O=Cc1ccc(-c2cccc(C(=O)O)c2)o1	-3	17	25	5	5	2
CC(C)=CC(=O)Nc1ccc(Cl)cc1	-1	-6	-10	-1	-3	-2
O=C1c2ccccc2C(c2nnnn2-c2ccc3ccccc3c2)N1C1CC1 (stereo unspecified)	x	x	x	x	-5	x
COCCN1C(=O)C(=O)/C(=C(/O)c2cccc(OC)c2)C1c1ccco1 (stereo unspecified)	4	25	35*	1	1	-3
COCCNC(=O)c1c(N)n(-c2ccccc2)c2nc3ccccc3nc12	i	10	18	-1	-87	148*
C[N+](C)(C)CCC(=O)N1C/C(=C/c2ccccc2)C(=O)/C(=C\c2ccccc2)C1	x	x	41*	x	-2	0
Cc1ccc2nc(-c3ccc(Cl)cc3)c(Cc3ccccn3)n2c1	x	x	x	x	-5	x
COc1cc(NC(=O)Nc2nc(C(N)CCc3ccccc3)cs2)cc(OC)c1OC (stereo unspecified)	x	x	3	x	-2	-2
COC(=O)c1ccc(-c2nc3ccccc3[nH]2)cc1	5	5	19	2	-248	+
Cc1ccccc1C(=O)Nc1ccc(C(=O)N/N=C/c2ccc(O)cc2)cc1	0	26	34*	-4	29	4
C=CCNc1oc(/C=C/c2ccccc2)nc1C#N	-22	14	48*	5	-322	+
CCOC(=O)c1ccc(N2Cc3ccccc3C2=NC(=O)c2cccc([N+](=O)[O-])c2)cc1	x	x	22	x	-1	6
COc1cc(/C=C/c2[nH]c(=O)[nH]c(=O)c2[N+](=O)[O-])cc([N+](=O)[O-])c1O	-1	15	26	0	13	-20
Cc1nc(-c2ccc(S(=O)(=O)Nc3ccc(Br)cc3F)cc2)co1	0	-17	4	4	12	-4
Cc1ccc2nc3c(cc(C(=O)NCCc4ccccc4)c(=N)n3CCCN3CCOCC3)c(=O)n2c1	-285	16	1	-7	-110	122*
O=C(/C=C/c1ccco1)c1ccc(NC(=O)C23CC4CC(CC(C4)C2)C3)cc1	34*	-2	2	4	11	4
COc1ccc(NC(=O)CSc2nnc3ccc(-c4ccncc4)nn23)cc1OC	-1	22	4	3	-12	-1
CC1=C([N+](=O)[O-])C(c2ccc(Cl)cc2)NC(=O)N1 (stereo unspecified)	-3	59*	5	-5	5	0
CN(CC(=O)Nc1ccc(F)cc1)C(=O)CSc1nncs1	0	24	11	2	-6	4
Cc1ccc(O)c(NC(=O)c2cc([N+](=O)[O-])ccc2Cl)c1	2	52*	-1	4	8	4
SMILES	RecA splice inh	VHR inh abs	GDH-TPI counter	3CLpro inhibitor	CCHFV vOTU inh	FBA Mtb inh
O=C(COc1ccc([N+](=O)[O-])cc1)N/N=C/c1cc([N+](=O)[O-])ccc1N1CCOCC1	-4	-5	48*	0	-10	-3
CCOC(=O)[C@]12CCC=C1N(Cc1ccc3c(c1)OCO3)C(=O)[C@H](CC(=O)NCCCOC)C2	x	x	x	x	-7	x
S=c1nc(-c2ccccc2)n(CCN2CCOCC2)c2c1CCCC2	-2	12	51*	1	14	4
COc1ccc(-c2cc(C(=O)NN=Cc3ccccc3[N+](=O)[O-])[nH]n2)cc1	x	x	x	x	14	x
Cc1cc(C)nc(N/N=C/c2ccc(N3CCOCC3)cc2)n1	-17	21	35*	-5	8	0
COC(=O)c1ccc(-c2ncc[nH]2)cc1	-5	2	3	3	-43	+
CC(C)c1ccc(C2C3CSCC=C3C(C#N)=C(N)C2(C#N)C#N)cc1 (stereo unspecified)	36*	-8	x	4	x	x
Nc1nc(-c2cc(O)ccc2[N+](=O)[O-])cc(-c2ccccc2)c1[N+](=O)[O-]	-19	68	33*	-3	18	3
CCC1S/C(=N/N=C/c2ccco2)N(Cc2ccccc2C)C1=O (stereo unspecified)	3	29	12	3	-3	-1
Cc1ccccc1-n1c(O)c(C=NC2CCS(=O)(=O)C2)c2ccccc2c1=O (stereo unspecified)	-3	-16	13	-1	-1	2
CCc1cc(=O)oc2cc(C)cc(OCC(=O)NCC3CCC(C(=O)O)CC3)c12 (stereo unspecified)	-1	25	0	-5	-4	19
CCOc1cc(/C=C2/SC(=S)N(CC(=O)O)C2=O)ccc1OC(=O)c1cccs1	16	-12	41*	4	19	3
COc1cc(C#Cc2ccc3cc(CCO)oc(=O)c3c2)cc(OC)c1	x	x	36*	x	23	23
CCNC(=S)NNC(=O)c1cc(-c2ccc(OCC)cc2)nc2ccccc12	-3	23	37*	-8	4	11
COc1ccc(CC(=O)Nc2ccc(N3CCCC3)c(C)c2)cc1	-1	50*	-2	-6	14	2
COCCN(CCOC)C(=O)c1cc2c(=O)n3ccccc3nc2s1	x	15	32*	-3	-53	+
Cc1cc(N(C)Cc2ccccc2)nc2cc(O)ccc12	-110	-7	9	-3	-203	+
O=C(/C=C/c1ccc(-c2ccccc2)cc1)NCc1cccnc1	7	14	11	5	6	8
Cc1ccc2c(c1)C(O)(CC(=O)/C=C/C=C/c1ccccc1)C(=O)N2 (stereo unspecified)	3	5	38*	3	12	-5
CCOc1ccc(/C=C(\C#N)C(=O)Nc2ccccn2)cc1	0	-5	38*	-5	12	1
COc1ccc(C2/C(=C(/O)c3ccccc3)C(=O)C(=O)N2c2ccccn2)c(OC)c1 (stereo unspecified)	0	28	31*	-8	5	1
CCN(CC)CCCNC(=O)CSc1nnc(-c2ccncc2)n1-c1ccc(OC)cc1	x	x	x	x	9	x
CCCN1C(=O)c2n[nH]c(C(C)C)c2C1c1cccc(C(F)(F)F)c1 (stereo unspecified)	x	x	x	x	7	x
C[C@@H]1CNCCN1c1ccc(N2CCS(=O)(=O)CC2)c(C#N)c1	x	x	x	x	1	x
Cc1cc(=O)[nH]c(N/N=C/c2ccccc2Cl)n1	-1	10	15	0	-7	4
